From PubChem BioAssay (NCATS) come the findings set out here.

SMILES strings stand for the structures. Inconclusive results are not listed. Active and inactive are the calls of the source. Calls follow the shape of the dose curve; as a rule, active = well fitted inhibition curve with a large enough effect; inconclusive = small, poorly fitted or top-dose-only effect; inactive = flat fitted curve, though single readings scatter.

Holding throughout (assay): qHTS profiling for inhibitors of Plasmodium falciparum proliferation (AID 504749); also: nearly all actives have a fitted effect of over 60% in size
Common to all, as to conditions: P. falciparum in erythrocytes, SYBR Green DNA, 72 h; series mostly up to 28.7 µM
In general terms: Quantitative high-throughput screening tests each substance at several concentrations.

In assay [1] the test system is CP266. A digest of the protocol:
(§1)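 Readout was DNA-dye fluorescence from lysed cultures, ex 485/em 535 nm. Parasitized red cells had grown 72 h with compound; data scaled between 0.29 uM artemisinin and DMSO wells and corrected using vehicle-only plates.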

Assay [2] concerns CP268. The method, boiled down:
as §1

For assay [3], the system named is CP269. The method, boiled down: as §1
The subject of assay [4] is CP286. The method, boiled down:
as §1

The test system of assay [5] is CP291. A digest of the protocol: as §1
The subject of assay [6] is CP297. The method, boiled down: as §1
The subject of assay [7] is CP305. The method, boiled down: as §1
The test system of assay [8] is CP315. A digest of the protocol: as §1
In assay [9] the test system is CP325. A digest of the protocol:
as §1

The test system of assay [10] is CP329. The method, boiled down:
as §1

Assay [11] relates to CP335. The method, boiled down: as §1
The subject of assay [12] is DFO2036. A digest of the protocol: as §1
The test system of assay [13] is DIV14. A digest of the protocol: as §1
Assay [14] has as its system DIV17. A digest of the protocol:
as §1

For assay [15], the system named is DIV30. A digest of the protocol: as §1
For assay [16], the system named is Dd2. A digest of the protocol: as §1
The subject of assay [17] is ECU. A digest of the protocol:
as §1

The test system of assay [18] is FAB9. The method, boiled down:
as §1

Assay [19] concerns GB4. A digest of the protocol:
as §1

In assay [20] the test system is HB3. The method, boiled down: as §1
Potency is read from the fitted curve at half-maximal effect.

Regarding `COc1ccc2c(c1OC)C(=O)OC2[C@H]1c2c(cc3c(c2OC)OCO3)CCN1C` (stereo partly specified), the Potency result in [1], in assay [2], in [3], in assay [4], in assay [5] and in assay [6] was “inactive” throughout. Besides, the Potency result in assay [7], in [8], in [9], in assay [10], in assay [11] and in assay [12] was “inactive” in each case. In addition, the Potency entry in assay [13], in assay [14], in assay [15], in assay [16], in assay [17] and in [18] was “inactive” in each case. Also, the Potency entry in [19] and in [20] was “inactive” in each case.

With `Nc1nc2c(c(=O)[nH]1)N(C=O)[C@H](CNc1ccc(C(=O)N[C@@H](CCC(=O)O)C(=O)O)cc1)CN2`, the Potency result in assay [1], in assay [2], in assay [3], in [4], in assay [6] and in assay [7] was “inactive” each time. Moreover, the Potency result in assay [8], in [9], in [10], in assay [11], in assay [12] and in assay [13] was “inactive” in each case. The Potency entry in assay [14], in assay [15], in [16], in assay [17], in [18] and in assay [19] was “inactive” throughout. In [20], the Potency entry is “inactive”.

In the case of `OCC(O)C(O)C(O)CO` (stereo unspecified), the Potency entry in assay [1], in [2], in [3], in assay [4], in assay [5] and in [6] was “inactive” throughout. Moreover, the Potency entry in assay [7], in [8], in assay [9], in assay [10], in [11] and in [12] was “inactive” in each case. Further, the Potency entry in assay [13], in assay [14], in assay [15], in assay [16], in [17] and in assay [18] was “inactive” in each case. Also, the Potency entry in [19] and in assay [20] was “inactive” each time.

On to `COc1ccc([C@@H]2CNC(=O)C2)cc1OC1CCCC1`, for which the Potency result in [1], in [2], in assay [3], in assay [4], in [5] and in [6] was “inactive” in each case. The Potency entry in assay [7], in [8], in assay [9], in assay [10], in assay [11] and in assay [12] was “inactive” in each case. Further, the Potency result in assay [13], in assay [14], in assay [15], in assay [16], in assay [17] and in assay [18] was “inactive” throughout. Moreover, the Potency result in [19] and in assay [20] was “inactive” in each case.

For `COc1cccc2c1C(=O)c1c(O)c3c(c(O)c1C2=O)C[C@@](O)(C(=O)CO)C[C@@H]3O[C@H]1C[C@H](N)[C@H](OC2CCCCO2)[C@H](C)O1` (stereo partly specified), the Potency in [1] was 7.57 µM (active); in [2], 8.49 µM (active); in assay [3], 5.36 µM (active); in assay [4] it was 2 µM (active); in assay [5], 6.75 µM (active); in [6] it was 6.75 µM (active). In addition, the Potency in [7] was 6.01 µM (active); in assay [8], 16.9 µM (active); in [9] it was 7.57 µM (active); in assay [10], 6.75 µM (active); in assay [11], 3.01 µM (active); in assay [12] it was 3.55 µM (active). The Potency was 3.79 µM (active) in assay [13]; 2.39 µM (active) in [14]; 6.75 µM (active) in assay [15]; 2 µM (active) in [16]; 2 µM (active) in [17]; 12.6 µM (active) in [18]. Further, the values for the Potency in assay [19] and in assay [20] were 4.78 µM (active) and 5.01 µM (active), respectively.

For the molecule `CCCCCCCCCCCC(CC1OC(=O)C1CCCCCC)OC(=O)C(CC(C)C)NC=O` (stereo unspecified), the Potency result in assay [1] and in assay [8] was “inactive” each time. Moreover, the Potency was 1 µM (active) in assay [4]; 0.675 µM (active) in assay [11]; 0.501 µM (active) in [12]; 0.794 µM (active) in assay [16]; 0.398 µM (active) in [17]; 1.26 µM (active) in [20].

As for `CCC(C(=O)O)C1CCC(C)C(C(C)C(O)C(C)C(=O)C(CC)C2OC3(C=CC(O)[C@@]4(CC[C@](C)(C5CC[C@@](O)(CC)C(C)O5)O4)O3)C(C)CC2C)O1` (stereo partly specified), the Potency in assay [1] is 1.35 µM (active); in assay [2], 1.07 µM (active); in assay [3] it was 0.675 µM (active); in assay [4], 0.794 µM (active); in [5], 0.675 µM (active); in [6], 0.757 µM (active). Also, the Potency was 0.675 µM (active) in [7]; 0.478 µM (active) in assay [8]; 0.849 µM (active) in assay [9]; 0.601 µM (active) in assay [10]; 0.379 µM (active) in assay [11]; 0.794 µM (active) in [12]. The Potency in [14] is 0.601 µM (active); in assay [15], 0.478 µM (active); in assay [16] it was 0.891 µM (active); in [17], 1.58 µM (active); in assay [18], 2.24 µM (active); in assay [19] it was 0.536 µM (active). The Potency in [20] was 0.891 µM (active).
